About 83,000 compounds went through this panel and 20% of them were active in at least one assay; those are over-represented in the sample as a whole.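 Assay: single dose, 48 h. Readout: percent growth (0 = no net growth; negative = cell death). Active: <10.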 A number with no mark means an inactive call. Active and inactive are the calls of the source.

The experiment has as its system NCI-H460 lung. Description: NCI-60 one-dose screen, 48 h (100 = growth as untreated, 0 = no growth, -100 = all killed). The conditions noted are these: 10 µM.
Consider `COc1cc2nc(Nc3cccc(NC(C)=O)c3)nc(N)c2cc1OC`, for which the growth is 110%. The same measure for `COc1ccc(-c2nc3sc(C4CC4)nn3c2/C=C2/C(=O)Nc3ccc(OC)cc32)cc1`: 77.7%; for `Cc1cc(N(CCCNc2ccnc3cc(Cl)ccc23)Cc2cccs2)nc(Cl)n1`: 35.3%; for `O=C1OCC2=C1C(c1cccc(Br)c1)c1cc3c(cc1N2CCO)CCC3` (stereo not given): -6.92% (active). The same measure for `COc1ccc(/C=C2/CN(C(=O)c3ccc(C)cc3)C/C(=C\c3ccc(OC)cc3)C2=O)cc1`: 105%; for `Cc1ccc(C(=O)Nc2cccc(F)c2)cc1NC(=O)C1(c2ncnc3[nH]ccc23)CC1`: 96.2%; for `Clc1ccccc1N=Cc1ccc2c(c1)OCO2`: 116%.

With `CC12O[C@H](C[C@@H](OC(=O)c3ccccc3)[C@H]1O)n1c3ccccc3c3c4c(c5c6ccccc6n2c5c31)C(=O)NC4=O`, the growth was 79.6%. Turning to `CCN(CC)CCNc1ccc(CO)c2oc3cc(Cl)ccc3c(=O)c12`, the growth is 88.2%. The same measure for `N#Cc1ncc(-c2cc(F)c(F)c(F)c2)c(NC2CCCCCC2)n1`: 95.7%; for `CC/C(C)=C(\C)C(=O)O`: 105%.

Consider `CC(=O)N1N=C(c2ccc(Cl)cc2)CC1c1sc(Cl)nc1Cl` (stereo not given), for which the growth was 107%.

Turning to `Nc1ncn(C2OC(CO)C(O)C2O)c(=O)n1` (stereo not given), the growth is -1.43% (active). `Nc1c(C(=O)Nc2cccc(Br)c2)sc2nc3c(cc12)C(O)CCC3` (stereo not given): the growth is 11.3%.

In the case of `Oc1[nH]c2ccc(Cl)cc2c1/C=c1/ccc2c(c1)N=C(c1cccs1)N=2`, the growth is 66.1%.

Values taken from PubChem BioAssay (NCI).
